According to PubChem BioAssay (Tox21):
Results filed as inconclusive are left out. Some compounds were tested as several samples or in several runs, with calls that do not always agree. Calls of active or inactive are those of the source. Unless noted, calls follow the shape of the dose curve; as a rule, active = well fitted curve in the direction sought with a large enough effect in the repeat runs; inconclusive = weak or mixed curves; inactive = no such curve, though single readings can be large; an effect the other way counts as inactive or inconclusive.

Experiments:
[1] = qHTS assay to identify small molecule agonists of the RXR signaling pathway - cell viability counter screen (AID 1159529); also: nearly all actives have a fitted effect of over 50% in size; also: potency is read from the fitted curve at half-maximal effect
Outline: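 Tox21 10K compounds were tested for cytotoxicity against GeneBLAzer RXR-alpha HEK 293T cells grown in 2% charcoal-stripped FBS. Exposure lasted 16 hr at 37 C, 5% CO2; viability read by CellTiter-Glo luminescence.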

[2] = qHTS assay to identify small molecule antagonists of the retinoid acid receptor (RAR) signaling pathway - cell viability counter screen (AID 1159551); also: nearly all actives have a fitted effect of over 35% in size; also: potency is read from the fitted curve at half-maximal effect
Outline: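 C3RL4 cells were seeded overnight at 37 C, then treated with compounds plus 1 uM (final) retinol for 6 h at 37 C. Viability was read as ATP by CellTiter-Glo luminescence after 30 min at room temperature.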

[3] = qHTS assay to identify small molecule antagonists of the retinoic acid receptor (RAR) signaling pathway (AID 1159552; also: nearly all actives have a fitted effect of over 50% in size; also: potency is read from the fitted curve at half-maximal effect)
Outline: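 Overnight-plated C3RL4 reporter cells get compound, then retinol to 1 uM final; plates sit 6 hr at 37 C, 5% CO2. A luciferase reagent is added and light output recorded after 30 min at room temperature.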

[4] = qHTS assay to identify small molecule agonists of the retinoic acid receptor (RAR) signaling pathway (AID 1159553); also: potency is read from the fitted curve at half-maximal effect
Outline: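 C3RL4 cells carrying a RARE luciferase reporter were plated overnight at 37 C, then exposed to compounds in DMSO for 6 hr at 37 C and 5% CO2. Luminescence was read 30 min after luciferase reagent addition at room temperature.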

[5] = qHTS assay to identify small molecule antagonists of the estrogen related receptor (ERR) signaling pathway from Tox21 library - cell viability counter screen (AID 1224834); also: nearly all actives have a fitted effect of over 30% in size; also: potency is read from the fitted curve at half-maximal effect
Outline: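 ERR reporter cells were plated 6 h before compound addition, then exposed to test compounds in DMSO for 17.5 h at 37 C. Viability was read as CellTiter-Fluor fluorescence after a 30-minute incubation at 37 C.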

[6] = target: Nuclear receptor subfamily 1 group I member 3 (Homo sapiens) (UniProt Q14994); assay: qHTS assay to identify small molecule antagonists of the constitutive androstane receptor (CAR) signaling pathway (AID 1224838); also: nearly all actives have a fitted effect of over 40% in size; also: potency is read from the fitted curve at half-maximal effect
Chain of Nuclear receptor subfamily 1 group I member 3 (Homo sapiens) (Q14994 whole entry, looked up): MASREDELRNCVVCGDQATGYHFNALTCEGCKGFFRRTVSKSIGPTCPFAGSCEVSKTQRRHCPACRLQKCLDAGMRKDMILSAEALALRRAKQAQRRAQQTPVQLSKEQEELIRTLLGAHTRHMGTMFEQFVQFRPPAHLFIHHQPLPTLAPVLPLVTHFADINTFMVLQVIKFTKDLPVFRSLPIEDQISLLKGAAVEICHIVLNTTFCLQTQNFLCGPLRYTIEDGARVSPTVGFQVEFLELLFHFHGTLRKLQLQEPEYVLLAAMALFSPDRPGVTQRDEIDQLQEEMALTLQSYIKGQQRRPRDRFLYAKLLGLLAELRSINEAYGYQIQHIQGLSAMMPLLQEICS
Outline: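 HepG2 cells stably co-transfected with hCAR and a CYP2B6-2.2kb luciferase reporter were seeded 4 h before compound addition at 15 concentrations. Cells were stimulated with 50 nM CITCO (final) for 24 h at 37 C; luciferase luminescence was then read.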

[7] = qHTS assay to identify small molecule antagonists of the estrogen related receptor signaling pathway with the pleiotropic PPARgamma coactivator (PGC) from Tox21 10K library (AID 1224841; call rule not given here; also: actives are mostly falling curves and most rising ones were filed inactive; nearly all actives have a fitted effect of over 50% in size; also: potency is read from the fitted curve at half-maximal effect)
Outline: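 PGC/ERR reporter cells were seeded at 2,000 cells/well and held 6 hours at 37 C/5% CO2 before pin-tool addition of compounds in DMSO. After 18 hours at 37 C, One-Glo was added and luminescence read after 30 minutes at room temperature.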

[8] = qHTS assay to identify small molecule agonists of the estrogen related receptor signaling pathway with the pleiotropic PPARgamma coactivator (PGC) from Tox21 10K library (AID 1224842); also: nearly all actives have a fitted effect of over 15% in size; also: potency is read from the fitted curve at half-maximal effect
Outline: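 Luminescence from One-Glo (30 min, room temperature) measured after PGC/ERR cells had 18 h at 37 C with pinned compound (23 nL in DMSO). Cells had been seeded at 2,000 per well and pre-incubated 6 h.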

[9] = target: Thyrotropin receptor (Homo sapiens) (UniProt P16473); assay: qHTS assay to identify small molecule agonists of the thyroid stimulating hormone receptor (TSHR) signaling pathway (AID 1224843; calls by dose curve; also: nearly all actives have a fitted effect of over 45% in size; also: potency is read from the fitted curve at half-maximal effect)
Chain of Thyrotropin receptor (Homo sapiens) (P16473 whole entry, looked up): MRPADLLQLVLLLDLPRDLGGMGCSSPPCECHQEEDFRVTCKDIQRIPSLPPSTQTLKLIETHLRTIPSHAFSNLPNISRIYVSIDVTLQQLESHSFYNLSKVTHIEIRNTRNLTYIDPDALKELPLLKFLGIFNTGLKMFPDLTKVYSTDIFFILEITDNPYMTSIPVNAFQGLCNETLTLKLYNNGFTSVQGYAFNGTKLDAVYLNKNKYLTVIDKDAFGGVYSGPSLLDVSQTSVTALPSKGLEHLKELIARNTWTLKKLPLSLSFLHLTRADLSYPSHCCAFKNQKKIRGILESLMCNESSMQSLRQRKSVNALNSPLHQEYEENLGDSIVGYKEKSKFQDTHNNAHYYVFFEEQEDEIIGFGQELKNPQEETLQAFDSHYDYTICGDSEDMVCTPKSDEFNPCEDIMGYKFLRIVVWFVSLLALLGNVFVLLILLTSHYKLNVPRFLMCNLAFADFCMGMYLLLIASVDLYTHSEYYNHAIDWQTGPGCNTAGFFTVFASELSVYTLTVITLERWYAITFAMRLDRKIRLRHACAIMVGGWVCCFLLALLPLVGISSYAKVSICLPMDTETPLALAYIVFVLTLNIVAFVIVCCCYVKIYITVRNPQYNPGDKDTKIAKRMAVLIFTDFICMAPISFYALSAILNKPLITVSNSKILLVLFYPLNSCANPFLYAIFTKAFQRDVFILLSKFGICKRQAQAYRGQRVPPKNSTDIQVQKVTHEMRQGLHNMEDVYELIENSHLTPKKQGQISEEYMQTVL
Outline: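 HEK293 cells stably bearing the thyrotropin receptor were plated at 800 cells/well and challenged with compound (30 min, RT). Accumulated cAMP was quantified via cAMP-d2 competing for cryptate-tagged antibody.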

[10] = target: Luciferin 4-monooxygenase (Photinus pyralis) (UniProt P08659); assay: qHTS assay to identify small molecule inhibitors of firefly luciferase (AID 1224835); also: nearly all actives have a fitted effect of over 25% in size; also: potency is read from the fitted curve at half-maximal effect
Chain of Luciferin 4-monooxygenase (Photinus pyralis) (P08659 whole entry, looked up): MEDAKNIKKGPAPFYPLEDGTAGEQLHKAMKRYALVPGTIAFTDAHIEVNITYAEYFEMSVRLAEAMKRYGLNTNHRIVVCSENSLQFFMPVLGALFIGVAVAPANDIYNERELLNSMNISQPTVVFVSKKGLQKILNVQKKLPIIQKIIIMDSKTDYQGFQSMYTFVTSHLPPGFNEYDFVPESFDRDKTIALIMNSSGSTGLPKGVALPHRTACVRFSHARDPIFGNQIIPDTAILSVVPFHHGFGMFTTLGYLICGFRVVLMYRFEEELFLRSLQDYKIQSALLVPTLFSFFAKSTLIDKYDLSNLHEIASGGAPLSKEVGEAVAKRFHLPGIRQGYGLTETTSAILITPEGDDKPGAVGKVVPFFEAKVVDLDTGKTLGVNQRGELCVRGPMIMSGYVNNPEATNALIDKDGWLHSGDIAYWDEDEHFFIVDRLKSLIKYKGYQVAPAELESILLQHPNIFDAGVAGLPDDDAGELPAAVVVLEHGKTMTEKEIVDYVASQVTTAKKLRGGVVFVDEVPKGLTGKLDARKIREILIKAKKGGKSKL
Outline: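 Inhibition of purified Photinus luciferase is measured by luminescence. Substrate levels (D-luciferin, ATP) sit at their KM values. Each compound is tested in a concentration series.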

[11] = qHTS assay to identify small molecule agonists of the constitutive androstane receptor (CAR) signaling pathway - cell viability counter screen (AID 1224836); also: nearly all actives have a fitted effect of over 45% in size; also: potency is read from the fitted curve at half-maximal effect
Outline: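 Fluorescence from CellTiter-Fluor indicates live cells after 23 h exposure. The human hepatoma line expresses hCAR and a CYP2B6-2.2kb reporter. Incubation medium contains 0.75 uM PK11195 (final).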

[12] = qHTS assay to identify small molecule antagonists of the constitutive androstane receptor (CAR) signaling pathway - cell viability counter screen (AID 1224837); also: nearly all actives have a fitted effect of over 45% in size; also: potency is read from the fitted curve at half-maximal effect
Outline: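 HepG2 cells stably expressing hCAR and a CYP2B6-2.2kb reporter were plated and pre-incubated 4 hr at 37 C/5% CO2, then given compounds at 15 concentrations plus 50 nM CITCO (final). After 23 hr, viability was read by CellTiter-Fluor fluorescence.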

[13] = target: Nuclear receptor subfamily 1 group I member 3 (Homo sapiens) (UniProt Q14994); assay: qHTS assay to identify small molecule agonists of the constitutive androstane receptor (CAR) signaling pathway (AID 1224839); also: nearly all actives have a fitted effect of over 15% in size; also: potency is read from the fitted curve at half-maximal effect
Outline: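 Stable hCAR/CYP2B6-2.2kb HepG2 line in DMEM with 10% FBS; compounds (15 concentrations) and 0.75 uM PK11195 final, 24 h at 37 C/5% CO2, then ONE-Glo luminescence after 30 min.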

[14] = qHTS assay to identify small molecule antagonists of the estrogen related receptor signaling pathway with the pleiotropic PPARgamma coactivator (PGC) from Tox21 10K library - cell viability counter screen (AID 1224840; active = well fitted cell-killing curve with a large enough effect in the repeat runs, not every such curve was filed as active; also: nearly all actives have a fitted effect of over 40% in size; also: potency is read from the fitted curve at half-maximal effect)
Outline: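 PGC/ERR cells were seeded at 2,000 cells/well and left 6 hours at 37 C/5% CO2 before pin-tool addition of compounds in DMSO. After 17.5 hours at 37 C, CellTiter-Fluor was added and fluorescence read 30 minutes later.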

[15] = qHTS assay to identify small molecule antagonists of the estrogen related receptor (ERR) signaling pathway - cell viability counter screen (AID 1224818);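 also: series mostly up to about 46 µM; viability measured after 17.5 h of compound exposure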
Outline: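 ERR reporter cells plated 6 h at 37 C/5% CO2, then compounds in DMSO pin-transferred and incubated 17.5 h at 37 C. Viability read as CellTiter-Fluor fluorescence after 30 min at 37 C.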

[16] = qHTS assay to identify small molecule antagonists of the estrogen related receptor (ERR) signaling pathway (AID 1224819;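 also: luminescence from an ERR-driven luciferase reporter measured with One-Glo reagent; series mostly up to about 46 µM; nearly all actives have a fitted effect of over 50% in size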)
Outline: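 ERR reporter cells were plated at 2,000 cells/well and left 6 h at 37 C/5% CO2 before pin-tool transfer of compounds in DMSO. After 18 h at 37 C, One-Glo was added and luminescence was read 30 min later at room temperature.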

[17] = qHTS assay to identify small molecule agonists of the estrogen related receptor (ERR) signaling pathway (AID 1224820)
Outline: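 ERR reporter cells (NTP line) plated 2,000/well, incubated 6 h at 37 C/5% CO2, then pinned with compounds in DMSO and held 18 h at 37 C. One-Glo added; luminescence read after 30 min at room temperature.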

[18] = test system: estrogen-related receptor alpha (ERRalpha) with PGC-1alpha coactivator, human; assay: qHTS assay to identify small molecule antagonists of the estrogen related receptor signaling pathway with the pleiotropic PPARgamma coactivator (PGC) (AID 1224821; calls by dose curve)
Outline: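 Cells engineered for PGC/ERR signalling (line from NTP) were plated 6 h at 37 C/5% CO2, then exposed to DMSO-dissolved compound for 18 h at 37 C. Luciferase activity was read by One-Glo luminescence after 30 min at room temperature.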

[19] = qHTS assay to identify small molecule antagonists of the estrogen related receptor signaling pathway with the pleiotropic PPARgamma coactivator (PGC) cell viability counter screen (AID 1224822; also: series mostly up to about 46 µM)
Outline: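 PGC/ERR cells were seeded at 2,000 cells/well, rested 6 h at 37 C/5% CO2, then given compounds in DMSO by pin tool and incubated 17.5 h at 37 C. Viability came from CellTiter-Fluor fluorescence after 30 min.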

[20] = qHTS assay to identify small molecule agonists of the estrogen related receptor signaling pathway with the pleiotropic PPARgamma coactivator (PGC) (AID 1224823)
Outline: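 PGC/ERR reporter cells were seeded, rested 6 h at 37 C/5% CO2, then exposed to compounds in DMSO by pin transfer for 18 h at 37 C. Luciferase activity was read as luminescence after One-Glo reagent and 30 min at room temperature.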

Measured: Potency

COc1ccc(C(=O)/C(Br)=C\C(=O)O)cc1
active: [4] 27.3 µM | [5] 54.5 µM | [8] 24.3 µM
inactive: [1] | [2] | [3] | [6] | [7] | [9]

NNC(=O)c1cccc(C(=O)NN)c1
inactive: [1] | [2] | [3] | [5] | [10] | [11] | [12] | [6] | [13] | [14]

COc1ccc(CN2CCN(C(c3ccc(F)cc3)c3ccc(F)cc3)CC2)c(OC)c1OC
inactive: [2] | [10] | [13] | [8]
active: [1] 13.4 µM | [3] 26.6 µM | [5] 13.3 µM | [14] 26.6 µM | [7] 11.9 µM

CCCCCCCCOC(=O)c1ccc(O)cc1
inactive: [2] | [3] | [4] | [11] | [12] | [6] | [14] | [9]
43.5 µM (active) and inactive: [1]

CC(C)(C)C(=O)OCOC(=O)C1N2C(=O)CC2S(=O)(=O)C1(C)C (stereo unspecified)
inactive: [1] | [2] | [3] | [4] | [5] | [10] | [11] | [14] | [9]

CCCN(CCC)c1c([N+](=O)[O-])cc(C(F)(F)F)c(N)c1[N+](=O)[O-]
inactive: [10] | [8]
active: [1] 13.8 µM | [2] 60.9 µM | [3] 30.5 µM | [5] 48.4 µM | [13] 13.6 µM | [14] 43.1 µM | [7] 38.5 µM | [9] 6.09 µM

Cc1ccc2oc(CN(Cc3ccccc3)C(=O)Nc3c(F)cc(F)cc3F)c(-c3ccc(Cl)cc3)c2c1
inactive: [1] | [2] | [3] | [4] | [5] | [10] | [11] | [14] | [8]

O=C(c1ccc(F)cc1)C1CCN(CCn2c(=O)[nH]c3ccccc3c2=O)CC1
inactive: [15] | [16] | [17] | [18] | [19] | [20]

CC(C)C(C)(C)C(C)(C)C(C)(C)S
inactive: [15] | [19]

CC1=C(/C=C/C(C)=C/C=C/C(C)=C/C=O)C(C)(C)CCC1
active: [1] 19.4 µM | [4] 0.542 µM | [5] 27.1 µM | [11] 54.2 µM | [12] 68.2 µM | [14] 54.2 µM

[Cl][Au]([Cl])[Cl]
active: [1] 24.5 µM | [3] 30.6 µM | [5] 27.3 µM | [11] 7.7 µM | [12] 3.86 µM | [14] 7.7 µM | [7] 1.72 µM
inactive: [8]

N/C(=N\N=C\c1ccc(Cl)cc1)N/N=C/c1ccc(Cl)cc1
inactive: [4] | [11] | [6] | [7] | [8]
active: [1] 19 µM | [5] 33.5 µM | [10] 9.77 µM

CCc1cc(Cc2cc(CC)cc(C(C)(C)C)c2O)c(O)c(C(C)(C)C)c1
inactive: [10] | [13] | [8]
active: [1] 13.8 µM | [3] 27.3 µM | [5] 54.5 µM | [11] 61.1 µM | [12] 61.1 µM | [6] 21.7 µM | [14] 43.3 µM | [7] 27.3 µM

Cc1cc(CCN2CCN(c3nsc4ccccc34)CC2)cc2c1NC(=O)CC2(C)C
inactive: [10] | [6] | [8]
active: [1] 11 µM | [3] 30.6 µM | [5] 30.6 µM | [11] 48.6 µM | [13] 21.7 µM | [14] 27.3 µM | [7] 7.7 µM
